Screen size: about 96,000 compounds; about 65 (0.07%) were called active. Many of the other results were omitted from the sample, so actives are more common in it than they were. A number with no mark means an inactive call. Rule as the data show it: active = inhibition above about 25%; inactive = the rest.
Assay: unspecified inhibition readout at 50 µM (AID 740)
Conditions: unspecified screen; stronger effect = higher value

| SMILES | inhibition |
| --- | --- |
| CC(=O)Nc1cc(-c2nn(C)c(=O)c3ccccc23)ccc1N1CCCCC1 | inactive |
| Cc1ccc2nc(SCC(=O)Nc3c(C)n(C)n(-c4ccccc4)c3=O)[nH]c2c1 | inactive |
| CNC(=O)c1ccc(Oc2ccc(C(=O)NC)cc2)cc1 | 0.48% |
| CCC(CC)c1nnc(NC(=O)CN2C(=O)C3C4C=CC(C4)C3C2=O)s1 (configuration not stated) | inactive |
| NS(=O)(=O)c1ccc(CCNC(=O)[C@@H]2CCCN2S(=O)(=O)c2ccccc2F)cc1 | 0.35% |
| CCCCN(CC)CCNc1c(N2CCN(C(=O)OCC)CC2)c(=O)c1=O | inactive |
| Cc1nnc(SC(=O)N2c3ccccc3Sc3ccccc32)s1 | 30% (active) |
| CCN(CC)CCNc1ncnc2c1sc1nc(N3CCOCC3)c3c(c12)CC(C)(C)SC3 | inactive |
| CC(C)(C)OC(=O)NCCc1nnc(SCc2ccc(Cl)cc2)o1 | 26.6% (active) |
| c1ccc(NC2=Nc3ccccc3CS2)cc1 | 0.05% |
| COc1ccc(OC)c(-n2c(SCC(=O)Nc3cc(C)on3)nnc2-c2c[nH]c3ccccc23)c1 | 25.7% (active) |
| Cc1c(NS(=O)(=O)c2ccc3c(c2)OCCO3)cccc1-c1nc2cccnc2s1 | inactive |
| COCCn1c(-c2cccs2)nc2c(c(=O)c3ccccc3n2C)c1=O | 12.7% |
| O=C(c1ccco1)N1CCN(c2cc(C(F)(F)F)nc3ncnn23)CC1 | 1.54% |
| CN=C(Nc1cc(C)nn1CCC#N)c1ccc(F)cc1 | 0.15% |
| CC1CCCN(C(=O)Nc2cccc(NC(=O)N3CCCC(C)C3C)c2)C1C (configuration not stated) | 0.11% |
| O=c1[nH]c2cccnc2n1Cc1ccccc1 | 88.8% (active) |
| Cn1cnnc1SCC(=O)c1ccc2c(c1)CCCC2 | 1.31% |
| N#Cc1ccccc1NC(=O)COC(=O)c1ccc2c(c1)OCCO2 | inactive |
| O=S(=O)(/C=C/c1ccccc1)n1cnc2ccccc21 | 0.11% |
| Cc1ccc(/C=C/C(=O)c2c(C)cc(C)[nH]c2=O)cc1 | 35.2% (active) |

| SMILES | inhibition |
| --- | --- |
| N#Cc1ccc2ccn(CC(=O)NC3CCCCC3)c2c1 | inactive |
| Cc1cc(NC(=O)CSc2nnc(CNc3ccc(F)cc3)n2C2CCCCC2)no1 | 26.7% (active) |
| CC(C)(C)c1ccc(OCCN2CCCC2)cc1 | inactive |
| O=C1Cc2ccccc2C(c2ccc(Br)cc2)N1 (configuration not stated) | inactive |
| O=C1NCCCc2c1oc1ccc(O)cc21 | 38.5% (active) |
| COc1ccc(OC)c(C2=NOC(C(=O)Nc3cc(C)nn3-c3ccccc3)C2)c1 (configuration not stated) | 48.2% (active) |
| CCS(=O)(=O)c1ccc2oc(SCC(=O)NCCC3=CCCCC3)nc2c1 | 10.4% |
| COc1ccc(S(=O)(=O)Nc2ccc(F)cc2)cc1N(C)S(=O)(=O)c1ccc(Cl)cc1 | inactive |
| COc1c(N2CCN(C(=S)Nc3ccc(F)cc3)C(C)C2)c(F)cc2c(=O)c(C(=O)O)cn(C3CC3)c12 (configuration not stated) | 0.59% |
| NC(=O)c1c(NC(=O)CSc2nnc(-c3ccco3)n2-c2ccccc2)sc2c1CCC2 | inactive |
| CCCCn1c(=O)c(C(=O)Nc2cnccn2)c(O)c2ccccc21 | 1.68% |
| CS(=O)(=O)c1nc(-c2cccs2)cc(C(F)(F)F)n1 | 26.1% (active) |
| NC(=O)C1(N2CCCCC2)CCN(C(=O)CSc2nc(C(F)(F)F)cc(=O)[nH]2)CC1 | 1.15% |
| COc1ccc2c(c1OC)C(=O)OC2c1c(O)n(Cc2ccc(F)cc2)c(=O)[nH]c1=O (configuration not stated) | inactive |
| COC(=O)CSc1nnc([C@H](Cc2ccccc2)NC(=O)OC(C)(C)C)o1 | 0.67% |
| Cn1ccnc1SC(=O)N1c2ccccc2Sc2ccccc21 | inactive |
| O=C(CCS(=O)(=O)c1cccc2nsnc12)NCc1ccccc1Cl | 79.1% (active) |
| CC(c1ccco1)N(C(=O)COc1ccc(Cl)cc1Cl)c1ccccn1 (configuration not stated) | 39.3% (active) |
| COc1ccc(CCN(Cc2cc3cc(C)c(C)cc3nc2Cl)C(=O)C2CC2)cc1 | inactive |
| CCc1nnc(NC(=O)CSc2nnc(CNc3ccc(F)cc3)n2C2CCCCC2)s1 | inactive |
| COc1ccc(-c2cc(C(F)(F)F)nc(N3CCN(Cc4ccccc4)CC3)n2)cc1OC | inactive |

| SMILES | inhibition |
| --- | --- |
| CC(=O)Cc1nsc(NC(=O)c2ccc(-c3ccccc3Cl)o2)n1 | inactive |
| COC(=O)CC(NC(=O)c1ccco1)c1ccc(C(C)C)cc1 (configuration not stated) | inactive |
| O=C1NC2=C(CCc3ccccc32)C(c2ccc(Br)cc2)N1 (configuration not stated) | 70.4% (active) |
| O=C(COc1ccc(Cl)cc1Cl)N1CCN(C/C=C/c2ccccc2)CC1 | 1.2% |
| Cc1nc2nc(-c3ccc(Cl)cc3)[nH]n2c(=O)c1Cc1ccccc1 | 2.76% |
| CCOC(=O)CC(=O)CSc1nnc2sc3ccccc3n12 | 6.25% |
| CCC1CCCCN1C(=O)Nc1ccc(F)cc1 (configuration not stated) | 0.1% |
| CCOC(=O)c1cnc(SCC(=O)N2CCc3ccccc32)nc1N | inactive |
| Cc1ccc(CSc2nnc(-c3cccnc3)o2)cc1 | inactive |
| Cc1nc2ccc(NC(=O)C3CCN(S(=O)(=O)c4cccs4)CC3)cc2s1 | 30.7% (active) |
| COc1ccc(C2C3=C(N=C4SCC(=O)N42)c2ccccc2CC3)cc1 (configuration not stated) | 1.1% |
| NC1C2CN(c3nc4c(cc3F)c(=O)c(C(=O)O)cn4-c3ccc(F)cc3F)CC12 (configuration not stated) | 27.2% (active) |
| Nc1nc(-c2ccco2)nn1C(=O)c1ccc(Cl)cc1 | 0.07% |
| O=C(O)c1ccc(CSCc2ccccc2F)o1 | inactive |
| O=C(C1CCN(C2CC(=O)N(c3cccc(Cl)c3)C2=O)CC1)N1CCCC1 (configuration not stated) | 0.33% |
| CN1C(=O)c2cccc3c(S(=O)(=O)Nc4ccccn4)ccc1c23 | 3.37% |
| CC(C)CCNC(=O)C(c1cccs1)N(CC1CCCO1)C(=O)Cn1nnc2ccccc21 (configuration not stated) | inactive |
| Clc1cccc(CSc2nnc([C@@H]3CCCN3)o2)c1 | inactive |
| Cc1ccc(CNC(=O)CCS(=O)(=O)c2cccc3nsnc23)cc1 | 0.45% |
| NS(=O)(=O)c1ccc(CCNC(=O)C2CCCN2C(=O)OCc2ccccc2)cc1 (configuration not stated) | 0.02% |

Reference: PubChem BioAssay AID740 (SRMLSC, 2007)
